# The supplement of paper PMC6555819
# Experiments:
# Experiment in all cases: PBM binding z-score (relative to random genomic background probes); higher = stronger binding; sequences stand for … in GC…GCGATTGACAGCGTAGAATGAAGG
# [1] = test system: FXR:RXRa (NR concentration 270 nM, RXRa partner concentration 90 nM)
# Method in brief: (§1)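 Custom Agilent 4×180K protein-binding microarrays carried double-stranded probes, each with a 34-nt variable region. These regions held direct-repeat seeds, single-nucleotide variants, half-site ablations and random human genomic background sequences. Ligand-free nuclear receptor dimers were incubated on the arrays for 1 h, antibodies against each partner (one per run) detected binding, and scanned fluorescence was regression-normalized. Binding z-scores take the random background probes as reference.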
# [2] = test system: LXRa:RXRa (NR concentration 270 nM, RXRa partner concentration 90 nM)
# Method in brief: as §1
# [3] = test system: LXRa homodimer (NR concentration 270 nM)
# Method in brief: as §1
# [4] = test system: LXRb:RXRa (NR concentration 270 nM, RXRa partner concentration 90 nM)
# Method in brief: as §1
# [5] = test system: LXRb homodimer (NR concentration 270 nM)
# Method in brief: as §1
# [6] = test system: PPARa:RXRa (NR concentration 270 nM, RXRa partner concentration 90 nM)
# Method in brief: as §1
# [7] = test system: PPARg:RXRa (NR concentration 180 nM, RXRa partner concentration 90 nM)
# Method in brief: as §1
# [8] = test system: PPARg:RXRa 270nM:90nM, anti-RXR (NR concentration 270 nM, RXRa partner concentration 90 nM)
# Method in brief: as §1
# [9] = test system: PPARg:RXRa 30nM:10nM, anti-RXR (NR concentration 30 nM, RXRa partner concentration 10 nM)
# Method in brief: as §1
# [10] = test system: PPARg:RXRa 90nM:30nM, anti-RXR (NR concentration 90 nM, RXRa partner concentration 30 nM)
# Method in brief: as §1
# [11] = test system: PPARg:RXRa DBDmut IVT, anti-RXR (DBD mutation: RXRa K156A/R161A, NR concentration 270 nM, RXRa partner concentration 90 nM)
# Method in brief: as §1
# [12] = test system: PPARg:RXRa IVT, anti-PPARg (NR concentration 270 nM, RXRa partner concentration 90 nM)
# Method in brief: as §1
# [13] = test system: PPARg DBDmut:RXRa IVT, anti-PPARg (DBD mutation: PPARg1 K132A/R137A, NR concentration 270 nM, RXRa partner concentration 90 nM)
# Method in brief: as §1
# [14] = test system: PPARg DBDmut IVT, anti-PPARg (DBD mutation: PPARg1 K132A/R137A, NR concentration 270 nM)
# Method in brief: as §1
# [15] = test system: PPARg homodimer (NR concentration 180 nM)
# Method in brief: as §1
# [16] = test system: PXR:RXRa (NR concentration 270 nM, RXRa partner concentration 90 nM)
# Method in brief: as §1
# [17] = test system: PXR homodimer (NR concentration 270 nM)
# Method in brief: as §1
# [18] = test system: RARa:RXR (NR concentration 270 nM, RXRa partner concentration 90 nM)
# Method in brief: as §1
# [19] = test system: RARa homodimer (NR concentration 270 nM)
# Method in brief: as §1
# [20] = test system: RARb:RXRa (NR concentration 270 nM, RXRa partner concentration 90 nM)
# Method in brief: as §1
Sequence,PBM binding z-score [1],PBM binding z-score [2],PBM binding z-score [3],PBM binding z-score [4],PBM binding z-score [5],PBM binding z-score [6],PBM binding z-score [7],PBM binding z-score [8],PBM binding z-score [9],PBM binding z-score [10],PBM binding z-score [11],PBM binding z-score [12],PBM binding z-score [13],PBM binding z-score [14],PBM binding z-score [15],PBM binding z-score [16],PBM binding z-score [17],PBM binding z-score [18],PBM binding z-score [19],PBM binding z-score [20]
CCGACTGGGGCAAAGGTTACAATACTCAGTACGA,1.77,1.65,0.0321,2.42,-0.618,5.62,12.1,9.57,11.1,11.3,4.99,6.06,0.209,0.0744,1.56,2.63,-0.0818,4.23,0.27,2.55
GCTAGTTGGTCATTAAAAGGTCACACACCGGTCG,3.71,4.83,6.37,4.7,1.12,4.31,1.92,3.77,1.5,2.68,1.97,2.97,-0.134,0.443,4.31,5.25,1.39,6.14,1.98,4.4
AGTCAAAGTTCACCTAGGTAACGTAAGATATGCT,6.25,5.63,3.58,3.92,1.2,4.94,7.15,6.41,3.81,5.63,1.22,4.08,1.35,1.84,2.06,4.76,3.76,3.95,1.51,4.99
GCAGACAGGTGATACGCAGGTAACTCAGGGTGGC,-0.378,-0.342,-0.563,-0.687,-1.16,-0.129,0.508,-0.512,-0.33,-0.762,-0.192,-0.471,-0.737,-0.846,-0.0293,-0.424,-0.57,0.0928,-0.408,-0.253
CCAACTGGGCCAAGGTCATTGATCAGTCAAAGCA,2.96,2.9,0.591,2.91,-0.522,4.3,4.16,4.06,1.82,3.3,4.04,4.58,-0.617,-0.824,1.58,3.11,0.914,3.22,0.0494,3.39
CGTCCAAGGTCTAAGGTCAGTGAAGAGATGACGG,2.27,1.6,-0.0447,1.63,-0.547,3,3.03,4,2.41,3.52,0.385,1.44,-0.479,-0.374,2.23,2.21,0.498,3.2,0.608,3.71
CCGAGTAGGCTATGGGGCATTCAGGCAACGGTGA,-0.882,-1.01,-0.67,-0.799,-1.07,0.341,1.43,2.92,0.549,2.35,0.771,0.867,-0.695,-1.15,-0.376,-0.862,-0.647,-0.583,-0.463,-0.102
AGAATGAGGTTAGGATCAGGGAAACAGAATACAT,0.875,0.506,-0.0173,1.16,0.0197,2.19,1.11,1,0.649,0.78,1.28,1.5,1.12,0.953,1.27,0.668,0.603,0.932,1.08,1.37
CCTACTTGGCCATTCAGAGGTCATTGATCATATG,3.12,4.37,6.52,4.31,1.21,3.83,0.976,2.46,0.88,1.77,1.47,1.52,1.11,0.893,2.19,4.93,1.5,4.54,1.18,3.13
ACAGACAGGTGATGAAGGTAACTCACGCTATCAT,-0.0545,0.135,-0.0211,0.0443,-0.474,0.247,0.81,0.393,0.232,-0.0255,0.262,0.375,0.0319,-0.0294,0.0571,0.00932,0.106,0.165,0.142,0.289
GGAACGAGGCCAAGTTGATAGCAGAGTTTGATGG,-0.211,-0.562,-0.768,-0.914,-0.878,0.0938,0.353,0.159,-0.422,-0.286,1.98,0.981,-1.22,-0.68,-0.613,-0.452,0.241,-0.778,-0.416,1.36
ATCTCTAGGTAAGACTCAGTTCAGGGAAGAACGC,0.579,0.883,0.863,0.68,1.19,0.432,0.216,0.397,0.337,0.289,1.95,0.842,1.12,0.798,0.913,1.19,1.64,0.799,1.28,0.579
CGAGCTAGGTCAGAACAGGACAGTGAAGGATGAT,1.62,0.749,-0.308,-0.00924,-0.647,1.11,1.11,0.596,-0.277,0.0129,1.93,1.04,-1.14,-1.15,0.363,0.798,-0.245,0.682,-0.341,2.89
GCTCGGAGGACAAGGTCGGAGCTTTGTCCGTAGA,-0.163,-0.153,-0.91,-0.475,-1.14,0.143,-1.09,-0.163,-1.12,-0.578,-1.06,-0.138,-1.21,-1.93,-0.925,-0.155,-0.823,0.146,-1.12,1.59
